tested on: DRIVER-selected RNA biosensor (aptazyme) pool; test: maximum fold change of ribozyme cleavage across biosensor pool versus no-compound control; higher = stronger biosensor response (ligand inhibits cleavage); conditions: 10 µM
Description: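 CleaveSeq: a pool of resynthesized hammerhead-ribozyme RNA biosensors (sTRSV scaffold with randomized loops, 1,730 sequences) was T7-transcribed at 37 °C for 15-30 min with a single compound at 10 µM. Cleaved and uncleaved products were counted by NGS, and fold change of cleavage was computed against the DMSO-only condition. The value is the maximum fold change of cleavage over all biosensors in the pool. About 255 compounds were tested individually.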

SMILES	maximum fold change
Cc1ccc(CNC(=O)CN2CC(c3ccccc3)CC2=O)cc1 (centres undefined)	3.05
O=Cc1cn(Cc2ccc(F)cc2Cl)c2ccccc12	3
CN1CCN(Cc2csc3c2CCCC3)CC1	3.66
O=C(Cn1cnc2sc3c(c2c1=O)CCCC3)NCCCC(=O)N1CCC2(CC1)OCCO2	2.67

Reference: the supplement of paper PMC9477273
